# Assay results published in PubChem BioAssay (Tox21).
# Where “and” joins values, the source holds several entries; their conditions need not be identical. Equal values may be shown once. Records with an inconclusive call do not appear. Where a call stands in place of a potency, no number is given. Calls of active or inactive are those of the source. Calls come from the whole dose curve; as a rule, active = well fitted activation curve with a large enough effect in the repeat runs; inconclusive = weak or mixed curves; inactive = flat fitted curve, though single readings scatter.
# Experiment: A CellTox Green Cytotoxicity Assay to monitor cytotoxicity in HepG2 cells - 8 hour (AID 1224890); note: nearly all actives have a fitted effect of over 45% in size
# Conditions: CellTox Green fluorescence; series mostly up to 76.8 µM
# Source text: National Center for Advancing Translational Sciences [NCATS]
# NIH Chemical Genomics Center [NCGC]
# U.S. Environmental Protection Agency [EPA]
# National Institutes of Environmental Health Sciences [NIEHS]
# National Toxicology Program [NTP]
# Cell-based models are critical for drug discovery. Determining the natural cytotoxic effects resulting from test compounds is an essential research activity. A CellTox Green Cytotoxicity Assay to monitor cytotoxicity in real time of continues cell culture during 40 hours of the compound treatment was used to screen Tox21 10K library compounds in HepG2 cells. CellTox Green Cytotoxicity Assay is a nonlytic, homogeneous, biofluorescent method to measure cytotoxicity in cell culture after experimental manipulation. The assay system uses a proprietary asymmetric cyanine dye that is excluded from viable cells but preferentially stains the dead cell's DNA. […] Viable cells produce no appreciable increases in fluorescence. Therefore, the fluorescence signal produced by the binding interaction with dead cell DNA is proportional to cytotoxicity.
# The mixture of HepG2 cell suspension and reagents were dispensed at 600cells/6 ul/well in 1536-well tissue culture treated black solid bottom plates using a Multidrop dispenser. After the assay plates were incubated at a 37 C/5% CO2 incubator for 5 hours, 23 nL of compounds dissolved in DMSO, positive and negative controls was transferred to the assay plate by a pintool work station. The plates were incubated at 37 C for 40 hours. The fluorescence intensity were measured at 0h, 8h, 16h, 24h, 32h and 40h time points using ViewLux plate reader during compound treatment.
# Potency is the fitted concentration of half-maximal effect.
SMILES,Potency,cytotoxicity increase
CC(C)(C)c1n[nH]c(=O)n(N)c1=O,inactive,–
CC(C)(C)c1cc(CCC(=O)NCCCCCCNC(=O)CCc2cc(C(C)(C)C)c(O)c(C(C)(C)C)c2)cc(C(C)(C)C)c1O,inactive,–
Cc1c(C(=O)O)cccc1[N+](=O)[O-],inactive,–
CCc1ccc(C)nc1,inactive,–
CCCCCCC(C)OC(=O)COc1nc(F)c(Cl)c(N)c1Cl (stereo not given),inactive,–
COc1cc(C(C)C)c2c(c1)S(=O)(=O)N(COc1cc(=O)n3cccc(OCCN4CCCCC4)c3n1)C2=O,–,14.9% [at 15.8 µM] (inactive)
O=C(Oc1ccccc1)c1cccc(C(=O)Oc2ccccc2)c1,inactive,–
CCCCCCOc1cc(C)c(O)c(C)c1C,35.1 µM (active),–
CCOC(OCC)C(=O)c1ccccc1,inactive,–
C/C=C/C(=O)C1=C(C)CCCC1(C)C,inactive,–
C=CC(C)(CCC=C(C)C)OC(=O)/C=C/c1ccccc1 (stereo not given),43.6 µM (active),–
CC(C)OC(=O)c1cc(C(=O)OC(C)C)cc([N+](=O)[O-])c1,inactive,–
C=CC(=O)OCCOCC(CC)(COCCOC(=O)C=C)COCCOC(=O)C=C,inactive,–
CC(CN(C)C)CN1c2ccccc2CCc2ccccc21 (stereo not given),inactive,–
OCCC(O)CO (stereo not given),inactive,–
C(=C/c1ccccc1)/c1ccccc1,inactive,–
CC(=O)Oc1ccc(C2(c3ccc(OC(C)=O)cc3)Oc3ccccc3NC2=O)cc1,inactive,–
CC(=O)Nc1ccc(O)cc1,inactive,–
c1cc2c3c(c1)ccc1cccc(c13)C2,inactive,–
CCCCCCCC/C=C/CCCOC(C)=O,inactive,–

SMILES,Potency,cytotoxicity increase
Cc1cc(=O)[nH]c(=O)[nH]1,inactive,–
CCCCCCCCCCCCCc1ccccc1,inactive,–
CCCCCCCCCCCCCC[n+]1ccccc1,49 µM (active),–
CCOC(=O)C1=C(C)NC(C)=C(C(=O)OCC)C1c1ccccc1/C=C/C(=O)OC(C)(C)C,inactive,–
CC(C)=CCCC(C)CCOC(=O)C(C)C (stereo not given),inactive,–
CCCCCCCC(=O)OCC,inactive,–
S=P(N1CC1)(N1CC1)N1CC1,inactive,–
CS(C)(=O)=O,inactive,–
CC(C(O)c1ccccc1)N(C)CCOC(c1ccccc1)c1ccccc1 (stereo not given),26.8 µM (active),–
CCCCCCCCCCCC(=O)N(CC)CC,inactive,–
O=C1c2c(O)ccc(O)c2C(=O)c2c(NCCNCCO)ccc(NCCNCCO)c21,inactive,–
O=C1C=CC(=O)N1c1ccccc1,34.7 µM (active),–
C[Si](C)(C)Cl,inactive,–
COc1ccc2sc(C(=O)Nc3nnn[nH]3)c(OC(C)C)c2c1,inactive,–
COCC(=O)O[C@]1(CCN(C)CCCc2nc3ccccc3[nH]2)CCc2cc(F)ccc2[C@@H]1C(C)C,23.9 µM (active),–
C=CC(=O)OCCN(CC)CC,inactive,–
Nc1ccc2cc3ccc(N)cc3nc2c1,49 µM (active) and 21.3 µM (active),–
CCc1cccc(C)c1,inactive,–
COC(=O)[C@]1(C)CCC[C@@]2(C)[C@H]1CC=C1C=C(C(C)C)CC[C@@H]12,38.9 µM (active),–
CCN(CC)c1cccc(C)c1,inactive,–
